High-throughput results from PubChem.
Mtb FBA inh: inhibits M. tuberculosis FBA enzyme | purified M. tuberculosis FBA, fluorescence read-out | inhibition, % at 1 µM | actives 2.3% (n = 360,000) | AID 588726
Yp Topo-I inh: inhibitors of Yersinia pestis topoisomerase I. Y. pestis Topo-I cleavage product accumulation, plate reader. activity, % at 10 µM. actives 0.064% (n = 360,000). AID 504884; in the data active means activity above about 50%, passing the limit was not always enough
GDH-TPI counter-1: counter-screen for M. tuberculosis FBA inhibitors: GDH-TPI coupled enzymes. GDH-TPI coupled enzyme counterscreen, NADH absorbance. inhibition, % at 4.8 µM. actives 1.2% (n = 360,000). AID 588335; in the data active means inhibition above about 30%
PrPC TRFRET: cell surface PrPC inhibition, primary TR-FRET screen; TR-FRET read-out; inhibition, % at 13.8 µM; actives 0.43% (n = 370,000); P04156; in the data active means inhibition above about 24%
TcdB inh: blocks C. difficile toxin B glycohydrolase activity; actives 0.24% (n = 350,000); AID 652162; TcdB glycohydrolase enzymatic assay, plate reader; inhibition, % at 9.99 µM; in the data active means inhibition above about 10%
Mtb FBA confirm: Mtb FBA inhibition, confirmed | actives 78% (n = 5,600) | shares compounds with Mtb FBA inh | purified M. tuberculosis FBA, fluorescence read-out | inhibition, % at 1 µM | AID 651616
GDH-TPI counter-2: inhibits GDH-TPI coupling enzymes, flagging Mtb FBA hits; inhibition, % at 1 µM; GDH-TPI coupled enzyme counterscreen, fluorescence; AID 652141; shares compounds with Mtb FBA inh; actives 81% (n = 5,600); in the data active means inhibition above about 10%
GDH-TPI DR: GDH-TPI dose response counter-screen for Mtb FBA. shares compounds with Mtb FBA inh. GDH-TPI coupled enzyme assay, fluorescence, artifact counterscreen. IC50, µM. actives 79% (n = 170). AID 652145; call rule not given here
Of the large screens only hits and unclear results are named; the others gave an inactive call (follow-up assays come after a bar, where shown). Most compounds without a hit are left out; they make up all but 3.2% or so of the library. Unless noted, no stated cut-off is given here; in the data, active means inhibition above about 27%; inactive means the rest.

COc1ccccc1Oc1coc2c(CN3CCN(C)CC3)c(O)ccc2c1=O	Mtb FBA inh 80.4 (no result: TcdB inh) | Mtb FBA confirm 90.6 | GDH-TPI counter-2 72.7
CO[C@H]1CN(C)C(=O)c2cc(NC(=O)c3ccccc3F)ccc2OC[C@@H](C)N(C)C[C@H]1C	none (no result: Mtb FBA inh, Yp Topo-I inh, GDH-TPI counter-1, PrPC TRFRET)
COc1ccc(/C=C/C(=O)Nc2cc(C)on2)cc1	none
C[C@H]1CN([C@@H](C)CO)C(=O)Cc2cc(NC(=O)Nc3ccc(F)cc3)ccc2O[C@@H]1CN(C)S(=O)(=O)c1ccccc1	none (no result: Mtb FBA inh, Yp Topo-I inh, GDH-TPI counter-1, PrPC TRFRET)
COc1cc(C2Nc3ccccc3C(=O)N2c2ccc(Cl)cc2)c(Cl)cc1OCC(=O)O (configuration not stated)	Mtb FBA inh 70.0 (no result: TcdB inh) | Mtb FBA confirm 115.4 | GDH-TPI counter-2 83.3
CN(C)CCCNC(=O)C[C@@H]1CC[C@@H](NS(=O)(=O)c2ccccc2)[C@H](CO)O1	none (no result: Mtb FBA inh, Yp Topo-I inh, GDH-TPI counter-1, PrPC TRFRET)
COc1ccc(NS(=O)(=O)c2ccc(S(=O)(=O)N3CCOCC3)cc2)cc1	Mtb FBA inh 45.2 | Mtb FBA confirm 148.6 | GDH-TPI counter-2 102.3
CCCCCn1c(NC(=O)c2ccco2)c(S(=O)(=O)c2ccc(C)cc2)c2nc3ccccc3nc21	Mtb FBA inh 96.3 (no result: TcdB inh) | Mtb FBA confirm 30.4 | GDH-TPI counter-2 21.3
OC1CCC(Nc2ccn3nc(-c4cccc(Cl)c4)cc3n2)CC1 (configuration not stated)	Mtb FBA inh 33.6 | Mtb FBA confirm 60.5 | GDH-TPI counter-2 42.4
C#CCNC(=O)C1=C[C@H](c2cn(C(C)=O)c3ccccc23)C[C@H](OCCCCO)O1	none (no result: Mtb FBA inh, Yp Topo-I inh, GDH-TPI counter-1, PrPC TRFRET)
c1csc(C2Nc3ccccc3-c3nc4ccccc4n32)c1 (configuration not stated)	Mtb FBA inh 57.5 (no result: TcdB inh) | Mtb FBA confirm 137.7 | GDH-TPI counter-2 97.0
COc1ccccc1-c1coc2c(CN3C(C)CCCC3C)c(O)ccc2c1=O (configuration not stated)	none
Oc1ccc(CN2CCN(Cc3ccccc3)CC2)c2cccnc12	none (no result: TcdB inh)
CCCc1cc(=O)oc2cc(OCC(=O)N3CCC(C(=O)O)(c4ccccc4)CC3)ccc12	Mtb FBA inh 76 | Mtb FBA confirm 101 | GDH-TPI counter-2 81
CO[C@H]1CN(C)C(=O)c2cc(NC(=O)Nc3c(C)noc3C)ccc2OC[C@H](C)N(C)C[C@H]1C	none (no result: Mtb FBA inh, Yp Topo-I inh, GDH-TPI counter-1, PrPC TRFRET)
Cc1cc(=O)oc2cc(OCC(=O)N3CC[C@@]4(O)CCCC[C@H]4C3)ccc12	none
COc1ccc2[nH]c(=O)c(C(=O)O)cc2c1	Mtb FBA inh 53 | Mtb FBA confirm 66 | GDH-TPI counter-2 61
CCCCn1c(NC(=O)c2ccco2)c(S(=O)(=O)c2ccc(C)cc2)c2nc3ccccc3nc21	Mtb FBA inh 95.6 | Mtb FBA confirm 72.8 | GDH-TPI counter-2 46.7
CCCc1cc(=O)oc2cc(C)cc(OCC(=O)NCCCN3CCCC3=O)c12	Mtb FBA inh 66 | Mtb FBA confirm active | GDH-TPI counter-2 active
COc1ccc(N/N=C(\C#N)C(N)=O)cc1	none
COc1ccc2cc3cc(C(=O)Nc4ccccc4N4CCN(C)CC4)oc3nc2c1	none (no result: TcdB inh)
CCCN(CC1CC1)C(=O)COC(=O)c1oc2ccc(OCC)cc2c1C	Mtb FBA inh 41.9 | Mtb FBA confirm active | GDH-TPI counter-2 185.6
CN1C(=O)c2cc(NC(=O)c3ccccc3F)ccc2OC[C@@H]2O[C@@H](CC(=O)NCc3ccc4c(c3)OCO4)CC[C@@H]21	none (no result: Mtb FBA inh, Yp Topo-I inh, GDH-TPI counter-1, PrPC TRFRET)
C[C@@H]1CN([C@H](C)CO)C(=O)c2cc(NC(=O)CCN3CCOCC3)ccc2O[C@H]1CN(C)Cc1ccncc1	none (no result: Mtb FBA inh, Yp Topo-I inh, GDH-TPI counter-1, PrPC TRFRET)
CC(=O)Nc1ccc2c(c1)C(=O)N(C)[C@H]1CC[C@H](CC(=O)NCc3ccc(Cl)cc3)O[C@@H]1CO2	none (no result: Mtb FBA inh, Yp Topo-I inh, GDH-TPI counter-1, PrPC TRFRET)
CC(=O)Nc1ncnc2c1c(-c1ccc(Cl)cc1)nn2C(C)(C)C	Mtb FBA inh 50 | Mtb FBA confirm 81 | GDH-TPI counter-2 75
c1cncc(C2Nc3ccccc3-c3nc4ccccc4n32)c1 (configuration not stated)	Mtb FBA inh 35.9 | Mtb FBA confirm 115.2 | GDH-TPI counter-2 92.2
CCOC(=O)COc1c(OC)cc(Cl)cc1C1Nc2ccccc2C(=O)N1c1ccc(F)cc1 (configuration not stated)	Mtb FBA inh 33.2 (no result: TcdB inh) | Mtb FBA confirm inactive | GDH-TPI counter-2 12.2
COc1ccccc1-n1c(C)nc2cc(C(=O)NCC3CCCO3)ccc21 (configuration not stated)	none
O=C(NCC1CC1)[C@H]1[C@H](CO)[C@H]2Cn3c(ccc(C4=CCCCC4)c3=O)[C@H]2N1Cc1ccccc1F	none (no result: Mtb FBA inh, Yp Topo-I inh, GDH-TPI counter-1, PrPC TRFRET)
Cc1[nH]nc2c1C(c1cccc(O)c1)C1=C(CC(C)(C)CC1=O)N2 (configuration not stated)	Mtb FBA inh 33 (no result: TcdB inh) | Mtb FBA confirm inactive | GDH-TPI counter-2 14
CCOC(=O)C1CCN(C(=O)Nc2ccc3nccnc3c2)CC1	Mtb FBA inh 36.9 (no result: TcdB inh) | Mtb FBA confirm 56.8 | GDH-TPI counter-2 37.5
O=C(CCN1CCCCC1)N[C@H]1CC[C@H](CCNS(=O)(=O)c2ccc(Cl)cc2)O[C@@H]1CO	none (no result: Mtb FBA inh, Yp Topo-I inh, GDH-TPI counter-1, PrPC TRFRET)
CC1=CC(c2ccc(Cl)cc2)n2nc(NS(=O)(=O)c3ccc(C)cc3)nc2N1 (configuration not stated)	Mtb FBA inh 80 (no result: TcdB inh) | Mtb FBA confirm 68 | GDH-TPI counter-2 63
CC(C)OC(=O)C(C)Nc1n[nH]c(=S)[nH]c1=O (configuration not stated)	none
CCOc1ccc2oc(C(=O)OCC(=O)NC3CCCC3)c(C)c2c1	Mtb FBA inh 31.2 | Mtb FBA confirm inactive | GDH-TPI counter-2 inactive | GDH-TPI DR 6.68
O=C(C[C@@H]1CC[C@@H]2[C@H](COC[C@H](O)CN2S(=O)(=O)c2cccc(Cl)c2)O1)NCc1ccc2c(c1)OCO2	none (no result: Mtb FBA inh, Yp Topo-I inh, GDH-TPI counter-1, PrPC TRFRET)
Cc1cc(C(=O)Nc2cccc3c2O[C@@H](CN(C)Cc2ccncc2)[C@H](C)CN([C@@H](C)CO)C3=O)n(C)n1	none (no result: Mtb FBA inh, Yp Topo-I inh, GDH-TPI counter-1, PrPC TRFRET)
O=C(NN1CCOCC1)c1cc(-c2cccs2)nc2ccccc12	Mtb FBA inh 51.3 (no result: TcdB inh) | Mtb FBA confirm 35.6 | GDH-TPI counter-2 21.4
COCCNC(=O)c1cc2c(s1)-c1ccc(Cl)cc1SC2	Mtb FBA inh 46 | Mtb FBA confirm 174 | GDH-TPI counter-2 160
CCCCCCc1cc2cc(C(=O)OCC)c(=O)oc2cc1O	Mtb FBA inh 43.7 | Mtb FBA confirm 136.1 | GDH-TPI counter-2 97.0
COc1ccc(CCNC(=O)c2ccc3c(c2)N(Cc2ccccc2)CCS3)cc1OC	Mtb FBA inh 64 | Mtb FBA confirm 100 | GDH-TPI counter-2 83
Cc1cc(OCC(=O)NCC2CCC(C(=O)O)CC2)c2c3c(c(=O)oc2c1)CCC3 (configuration not stated)	none
COc1ccc2cc(CCNC(=O)c3ccc(S(=O)(=O)N4CCOCC4)cc3)c(=O)[nH]c2c1	Mtb FBA inh 78.5 | Mtb FBA confirm 105.2 | GDH-TPI counter-2 85.1
